# PubChem BioAssay (Tox21)
# Unmarked numbers belong to inactive results. Records with an inconclusive call do not appear. A call without a number means that no potency is given here. Active and inactive are the calls of the source. Unless noted, the call rests on the fitted dose curve; in most records, active means well fitted curve in the direction sought with a large enough effect in the repeat runs; inconclusive means weak or mixed curves; inactive means no such curve, though single readings can be large; an effect the other way counts as inactive or inconclusive.
# How the values were obtained:
# [1] = qHTS assay to identify small molecule antagonists of the estrogen related receptor (ERR) signaling pathway from Tox21 library - cell viability counter screen (AID 1224834); further: nearly all actives have a fitted effect of over 30% in size; further: potency means the concentration at half of the fitted maximal effect
# Method in brief: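 Fluorescence from CellTiter-Fluor gives the viability read-out, taken 30 min after reagent addition. Before that, ERR cells seeded 6 h earlier were incubated with compounds for 17.5 h at 37 C.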
# [2] = target: Luciferin 4-monooxygenase (Photinus pyralis) (UniProt P08659); experiment: qHTS assay to identify small molecule inhibitors of firefly luciferase (AID 1224835); further: nearly all actives have a fitted effect of over 25% in size
# Chain of Luciferin 4-monooxygenase (Photinus pyralis) (P08659 whole entry, looked up): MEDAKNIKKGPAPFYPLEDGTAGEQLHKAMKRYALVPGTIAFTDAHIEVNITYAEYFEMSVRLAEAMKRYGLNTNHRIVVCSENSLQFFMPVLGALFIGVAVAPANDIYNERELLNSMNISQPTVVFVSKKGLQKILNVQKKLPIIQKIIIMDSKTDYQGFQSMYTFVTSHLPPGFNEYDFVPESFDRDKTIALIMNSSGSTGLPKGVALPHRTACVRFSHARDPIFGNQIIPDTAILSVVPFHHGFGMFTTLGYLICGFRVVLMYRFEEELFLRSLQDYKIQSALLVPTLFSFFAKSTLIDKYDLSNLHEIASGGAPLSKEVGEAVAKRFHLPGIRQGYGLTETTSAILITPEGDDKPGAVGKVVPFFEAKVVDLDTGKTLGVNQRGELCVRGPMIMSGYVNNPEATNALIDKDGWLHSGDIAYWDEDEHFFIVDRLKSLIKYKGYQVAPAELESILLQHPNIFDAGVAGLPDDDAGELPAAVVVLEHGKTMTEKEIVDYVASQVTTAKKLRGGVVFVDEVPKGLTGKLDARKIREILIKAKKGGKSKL
# Method in brief: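 Biochemical qHTS: compounds run as interplate titrations against purified firefly enzyme, with D-luciferin and ATP each at its KM concentration. Light output recorded by CCD imaging.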
# [3] = qHTS assay to identify small molecule antagonists of the constitutive androstane receptor (CAR) signaling pathway - cell viability counter screen (AID 1224837); further: nearly all actives have a fitted effect of over 45% in size
# Method in brief: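 HepG2-CYP2B6-hCAR cells, 2500/well, 4 hr pre-incubation; compound titration, 15 conc.; CITCO 50 nM final; 23 hr, 37 C/5% CO2; CellTiter-Fluor, fluorescence intensity.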
# [4] = target: Nuclear receptor subfamily 1 group I member 3 (Homo sapiens) (UniProt Q14994); experiment: qHTS assay to identify small molecule antagonists of the constitutive androstane receptor (CAR) signaling pathway (AID 1224838);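 further: HepG2 cells stably expressing hCAR with CYP2B6 luciferase reporter stimulated by CITCO; nearly all actives have a fitted effect of over 40% in size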
# Chain of Nuclear receptor subfamily 1 group I member 3 (Homo sapiens) (Q14994 whole entry, looked up): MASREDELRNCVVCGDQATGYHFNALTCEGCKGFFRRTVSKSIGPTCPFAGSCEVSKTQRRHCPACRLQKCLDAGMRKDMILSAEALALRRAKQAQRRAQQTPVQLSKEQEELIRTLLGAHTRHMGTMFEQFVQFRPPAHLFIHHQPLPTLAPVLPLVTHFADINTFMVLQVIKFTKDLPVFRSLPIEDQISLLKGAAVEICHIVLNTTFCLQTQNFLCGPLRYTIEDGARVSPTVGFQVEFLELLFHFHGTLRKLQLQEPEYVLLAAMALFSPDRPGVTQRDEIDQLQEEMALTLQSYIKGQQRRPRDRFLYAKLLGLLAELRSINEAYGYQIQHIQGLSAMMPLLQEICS
# Method in brief: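 HepG2-CYP2B6-hCAR cells; 4 h pre-incubation; cpd (15 conc) + CITCO 50 nM final; 24 h, 37 C/5% CO2; ONE-Glo, luminescence.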
# [5] = target: Nuclear receptor subfamily 1 group I member 3 (Homo sapiens) (UniProt Q14994); experiment: qHTS assay to identify small molecule agonists of the constitutive androstane receptor (CAR) signaling pathway (AID 1224839); further: nearly all actives have a fitted effect of over 15% in size; further: potency means the concentration at half of the fitted maximal effect;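 on activation: HepG2 cells stably carrying human CAR and a CYP2B6 luciferase reporter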
# Method in brief: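 Compounds tested at 15 concentrations on HepG2 cells stably harbouring hCAR and CYP2B6-2.2kb reporter constructs, co-treated with PK11195 (0.75 uM final), 24 h at 37 C; luminescent reporter signal quantified.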
# [6] = qHTS assay to identify small molecule antagonists of the estrogen related receptor signaling pathway with the pleiotropic PPARgamma coactivator (PGC) from Tox21 10K library (AID 1224841; call rule not given here; further: actives are mostly falling curves and most rising ones were filed inactive; nearly all actives have a fitted effect of over 50% in size; further: potency means the concentration at half of the fitted maximal effect)
# Method in brief: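 PGC/ERR cell line, 2,000 cells/well; 6 h pre-incubation 37 C/5% CO2; compounds (DMSO) pinned in; 18 h, 37 C; One-Glo, 30 min RT; luminescence.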
# [7] = qHTS assay to identify small molecule agonists of the estrogen related receptor signaling pathway with the pleiotropic PPARgamma coactivator (PGC) from Tox21 10K library (AID 1224842); further: nearly all actives have a fitted effect of over 15% in size
# Method in brief: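 PGC/ERR reporter cell line, 2,000 cells per well, incubated 6 h at 37 C before 23 nL compound in DMSO was added. After 18 h at 37 C, One-Glo luminescence read following 30 min at room temperature.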
# [8] = target: Thyrotropin receptor (Homo sapiens) (UniProt P16473); experiment: qHTS assay to identify small molecule agonists of the thyroid stimulating hormone receptor (TSHR) signaling pathway (AID 1224843; calls by dose curve; further: nearly all actives have a fitted effect of over 45% in size)
# Chain of Thyrotropin receptor (Homo sapiens) (P16473 whole entry, looked up): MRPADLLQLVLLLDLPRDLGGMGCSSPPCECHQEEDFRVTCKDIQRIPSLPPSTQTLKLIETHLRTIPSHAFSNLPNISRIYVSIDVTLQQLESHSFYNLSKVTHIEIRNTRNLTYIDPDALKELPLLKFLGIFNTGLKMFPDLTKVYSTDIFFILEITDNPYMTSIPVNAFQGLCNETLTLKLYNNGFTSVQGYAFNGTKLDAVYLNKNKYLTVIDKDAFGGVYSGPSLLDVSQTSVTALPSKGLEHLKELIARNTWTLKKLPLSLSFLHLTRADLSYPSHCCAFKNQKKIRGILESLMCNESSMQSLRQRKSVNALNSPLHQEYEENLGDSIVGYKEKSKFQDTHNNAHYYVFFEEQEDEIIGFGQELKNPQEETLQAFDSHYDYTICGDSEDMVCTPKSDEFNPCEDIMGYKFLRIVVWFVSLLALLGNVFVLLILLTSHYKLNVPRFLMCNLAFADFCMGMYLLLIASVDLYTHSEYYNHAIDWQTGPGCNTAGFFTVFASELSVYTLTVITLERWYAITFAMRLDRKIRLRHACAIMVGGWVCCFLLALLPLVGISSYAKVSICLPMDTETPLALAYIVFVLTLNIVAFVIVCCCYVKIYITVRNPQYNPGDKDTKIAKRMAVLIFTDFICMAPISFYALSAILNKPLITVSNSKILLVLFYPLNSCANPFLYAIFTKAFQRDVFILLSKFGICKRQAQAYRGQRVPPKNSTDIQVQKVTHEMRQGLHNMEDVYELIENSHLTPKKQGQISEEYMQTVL
# Method in brief: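 Steps: seed 800 TSHR-HEK293 cells per well; add test compound and hold 30 min at ambient temperature; dispense cAMP-d2 then anti-cAMP cryptate; incubate 1 h at ambient; measure fluorescence intensity.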
# [9] = qHTS assay to identify small molecule agonists of the hypoxia (HIF-1) signaling pathway - cell viability counter screen (AID 1224844; calls by dose curve; further: nearly all actives have a fitted effect of over 50% in size; further: potency means the concentration at half of the fitted maximal effect)
# Method in brief: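 ME-180 HRE-bla cells, 2,000/well, 0.5% dialyzed FBS; 5 hr settle, 17 hr compound at 37C/5% CO2; CCF4-AM reporter read first, then CellTiter-Glo luminescence after 30 min RT.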
# [10] = qHTS assay to identify small molecule agonists of the hypoxia (HIF-1) signaling pathway (AID 1224846; active means well fitted activation curve with a large enough effect in the signal ratio in the repeat runs, not every such curve was filed as active; the % refers to the signal ratio)
# Method in brief: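 Cell line: CellSensor HRE-bla ME-180; 2,000 cells/well; 0.5% dialyzed FBS; 5 h preincubation; DMSO compound pin transfer; 17 h, 37C, 5% CO2; CCF4-AM added; bla FRET signal scored for activation.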
# [11] = qHTS assay to identify small molecule agonists of H2AX - cell viability counter screen (AID 1224847; calls by dose curve; further: nearly all actives have a fitted effect of over 30% in size; further: potency means the concentration at half of the fitted maximal effect)
# Method in brief: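 Compounds tested at 15 concentrations were incubated 3 hr at 37C with wild-type CHO-K1 cells; cellular ATP-based luminescence (CellTiter-Glo) indicated viability.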
# [12] = qHTS assay to identify small molecule antagonists of the estrogen related receptor (ERR) signaling pathway from Tox21 library (AID 1224848); further: nearly all actives have a fitted effect of over 50% in size; further: potency means the concentration at half of the fitted maximal effect
# Method in brief: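 Luminescent reporter read-out (ONE-Glo) from NTP's ERR cell line after 18 h treatment at 37 C with DMSO-dissolved Tox21 compounds; cells pre-plated 6 h beforehand at 2,000 per well.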
# [13] = qHTS assay to identify small molecule agonists of the estrogen related receptor (ERR) signaling pathway from Tox21 library (AID 1224849; calls by dose curve; further: nearly all actives have a fitted effect of over 15% in size); details: ERR reporter cell line, ONE-Glo luciferase, 18 h; at 92.4 µM (top of the series) unless noted
# Method in brief: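 ERR cells, 6 h pre-incubation 37 C/5% CO2; cpd in DMSO pinned; 18 h 37 C; ONE-Glo added, 30 min RT; luminescence read. Agonist mode, qHTS.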
# [14] = qHTS RealTime-Glo MT Cell Viability Assay in HepG2 cells - 24 hour (AID 1224867); further: nearly all actives have a fitted effect of over 50% in size
# Method in brief: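 Viability was tracked continuously by NanoLuc luminescence from prosubstrate reduced by living HepG2 cells, at successive time points over 40 h of compound exposure. Cells with reagent were preincubated 5 h at 37 °C before compound addition.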
# [15] = qHTS RealTime-Glo MT Cell Viability Assay in HEK293 cells - 32 hour (AID 1224868); further: nearly all actives have a fitted effect of over 50% in size; further: potency means the concentration at half of the fitted maximal effect
# Method in brief: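 Viability tracked continuously by luminescence as live cells reduce a prosubstrate for NanoLuc; HEK293 cells preincubated 5 h, compound-treated at 37 C, and read at 0, 8, 16, 24, 32 and 40 h.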
# [16] = A CellTox Green Cytotoxicity Assay to monitor cytotoxicity in HEK293 cells - 0 hour (AID 1224869); further: nearly all actives have a fitted effect of over 50% in size
# Method in brief: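 Nonlytic real-time cytotoxicity: HEK293 + CellTox Green reagent plated, 5 h preincubation, pintool compound addition (23 nL in DMSO), 37 C for 40 h, fluorescence measured at successive time points.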
# [17] = qHTS RealTime-Glo MT Cell Viability Assay in HepG2 cells - 40 hour (AID 1224870); further: nearly all actives have a fitted effect of over 50% in size; further: potency means the concentration at half of the fitted maximal effect
# Method in brief: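 HepG2 cells (600/well) mixed with RealTime-Glo MT reagent, settled 5 h at 37 C/5% CO2 before compound addition. Nonlytic NanoLuc luminescence from viable-cell prosubstrate reduction read repeatedly during 40 h treatment at 37 C.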
# [18] = qHTS assay to identify small molecule antagonists of the estrogen related receptor signaling pathway with the pleiotropic PPARgamma coactivator (PGC) from Tox21 10K library - cell viability counter screen (AID 1224840; active means well fitted cell-killing curve with a large enough effect in the repeat runs, not every such curve was filed as active; further: nearly all actives have a fitted effect of over 40% in size)
# Method in brief: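 PGC/ERR cells, 2,000/well; 6 h pre-incubation 37 C/5% CO2; cpd in DMSO via pin tool; 17.5 h 37 C; CellTiter-Fluor, 30 min; fluorescence.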
# [19] = qHTS assay to identify small molecule agonists of H2AX (AID 1224845; active means well fitted activation curve with a large enough effect in the signal ratio in the repeat runs, not every such curve was filed as active; the % refers to the signal ratio)
# Method in brief: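 Wild-type CHO-K1 cells, plated overnight, exposed 3hr at 37C to 15 concentrations (0.76% DMSO final). Lysed, then HTRF anti-pH2AX (S139) cryptate and anti-H2AX-d2 antibodies, 24 hr room temperature; 665/620 nm emission read.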
# [20] = qHTS assay to identify small molecule agonists of the constitutive androstane receptor (CAR) signaling pathway - cell viability counter screen (AID 1224836); further: nearly all actives have a fitted effect of over 45% in size
# Method in brief: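 23 h treatment, 37 C, 5% CO2. Cell line: HepG2 stably expressing hCAR with a CYP2B6-2.2kb construct. Co-treatment: PK11195, 0.75 uM final. Read-out: CellTiter-Fluor fluorescence intensity.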
Compound,Potency [1],Potency [2],Potency [3],Potency [4],Potency [5],Potency [6],Potency [7],Potency [8],Potency [9],outcome [10],Potency [11],Potency [12],"activity change, positive = activation [13]",Potency [14],Potency [15],Potency [16],Potency [17],Potency [18],Potency [19],Potency [20]
C=CC(C)(O)CCCC(C)CCCC(C)CCCC(C)C (centres undefined),inactive,inactive,inactive,inactive,inactive,inactive,inactive,inactive,inactive,inactive,inactive,inactive,-0.948%,inactive,inactive,inactive,inactive,,,
CCn1nc(C)c2c1C(=O)NCC(c1ccc(O)cc1)=N2,inactive,inactive,inactive,inactive,inactive,,,inactive,inactive,inactive,,,,inactive,inactive,inactive,inactive,inactive,inactive,
COc1cc2ncnc(Nc3ccc(F)c(Cl)c3)c2cc1OCCCN1CCOCC1,21.1 µM (active),inactive,,inactive,inactive,,inactive,inactive,,inactive,55.2 µM (active),13.3 µM (active),-47.8% [at 42.5 µM],,9.52 µM (active),inactive,26.8 µM (active),,inactive,
CCCC1C(CC)=CC(CC)=CN1c1ccccc1 (centres undefined),inactive,inactive,inactive,inactive,19.3 µM (active),34.4 µM (active),inactive,inactive,inactive,inactive,inactive,43.3 µM (active),-47.2%,inactive,13.8 µM (active),inactive,inactive,inactive,inactive,
OCCSc1ccccc1,inactive,inactive,inactive,,inactive,,,inactive,21.9 µM (active),,inactive,,,inactive,inactive,inactive,inactive,inactive,inactive,
CO[Si](C)(OC)OC,inactive,inactive,inactive,,,,,inactive,inactive,inactive,inactive,,,inactive,inactive,inactive,inactive,,inactive,inactive
CC1=CC(O)CC(C)(C)C1 (centres undefined),inactive,inactive,inactive,,,,,inactive,inactive,inactive,inactive,,1.93%,inactive,inactive,inactive,inactive,,inactive,inactive
